Records with an inconclusive call do not appear. Unless noted, the call rests on the fitted dose curve; in most records, active means well fitted curve in either direction with a large enough effect (not every such curve was filed as active); inconclusive means small, poorly fitted or top-dose-only effect, or another doubt; inactive means flat fitted curve, though single readings scatter.
Key:
[1] = AP1 Signaling Pathway (AID 357); settings: ME-180 AP-1-bla reporter, EGF-induced, beta-lactamase ratio, 5 h; at 17.2 µM (top of the series) unless noted;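 further: ME-180 reporter cells stimulated with EGF at its EC50 level; on the % scale 0 is the no-effect control and ±100 the full control effect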
How it was run: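 Beta-lactamase reporter under AP-1 response element, ME-180 background. Stimulus: EC50 EGF. Compound exposure 5 h, 37 °C. Detection: CCF4, 2.5 h RT, 460/530 nm. Values: AC50 from titration.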

[2] = NFAT Signaling Pathway (AID 444); settings: Jurkat NFAT-bla M1, carbachol, beta-lactamase ratio, 5 h; at 17.2 µM (top of the series) unless noted;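 further: carbachol stimulus at about its EC50 of 1 µM final; on the % scale 0 is the no-effect control and ±100 the full control effect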
How it was run: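 Read-out: CCF4 FRET ratio (460 nm/530 nm) after 1 h RT dye loading, used for %activity and AC50 from titration series. Cells: Jurkat NFAT-β-lactamase/M1 line, treated with compound plus 1 uM carbachol for 5 h, 37 °C.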

[3] = Stat Signaling Pathway (AID 446); settings: ME-180 (cervical carcinoma) SIE beta-lactamase reporter, IL-6 stimulated, 5 h; at 17.2 µM (top of the series) unless noted;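 further: ME-180 cervical cancer cells given 40 pM IL-6 alongside compound; SIE-controlled beta-lactamase reporter measured as 460/530 nm FRET emission ratio; on the % scale 0 is the no-effect control and ±100 the full control effect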
How it was run: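 FRET read-out (405 nm excitation, 460/530 nm emission) of a beta-lactamase reporter under a STAT-inducible element in ME-180 cervical carcinoma cells. Cells with compound receive 40 pM IL-6 for 5 h. Values are normalised to AC90 stimulation and AC90 JAK-inhibitor controls.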

[4] = molecular target: Glucocorticoid receptor (Homo sapiens) (UniProt P04150); test: GR-GFP Redistribution (AID 450;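 active means compounds whose dose series gives a full or clear partial fitted curve of increased nuclear translocation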; further: potency means the concentration at half of the fitted maximal effect); settings: U2OS GR-GFP nuclear translocation, laser cytometry, 2 h; series mostly up to 20.6 µM
Chain of Glucocorticoid receptor (Homo sapiens) (P04150 whole entry, looked up): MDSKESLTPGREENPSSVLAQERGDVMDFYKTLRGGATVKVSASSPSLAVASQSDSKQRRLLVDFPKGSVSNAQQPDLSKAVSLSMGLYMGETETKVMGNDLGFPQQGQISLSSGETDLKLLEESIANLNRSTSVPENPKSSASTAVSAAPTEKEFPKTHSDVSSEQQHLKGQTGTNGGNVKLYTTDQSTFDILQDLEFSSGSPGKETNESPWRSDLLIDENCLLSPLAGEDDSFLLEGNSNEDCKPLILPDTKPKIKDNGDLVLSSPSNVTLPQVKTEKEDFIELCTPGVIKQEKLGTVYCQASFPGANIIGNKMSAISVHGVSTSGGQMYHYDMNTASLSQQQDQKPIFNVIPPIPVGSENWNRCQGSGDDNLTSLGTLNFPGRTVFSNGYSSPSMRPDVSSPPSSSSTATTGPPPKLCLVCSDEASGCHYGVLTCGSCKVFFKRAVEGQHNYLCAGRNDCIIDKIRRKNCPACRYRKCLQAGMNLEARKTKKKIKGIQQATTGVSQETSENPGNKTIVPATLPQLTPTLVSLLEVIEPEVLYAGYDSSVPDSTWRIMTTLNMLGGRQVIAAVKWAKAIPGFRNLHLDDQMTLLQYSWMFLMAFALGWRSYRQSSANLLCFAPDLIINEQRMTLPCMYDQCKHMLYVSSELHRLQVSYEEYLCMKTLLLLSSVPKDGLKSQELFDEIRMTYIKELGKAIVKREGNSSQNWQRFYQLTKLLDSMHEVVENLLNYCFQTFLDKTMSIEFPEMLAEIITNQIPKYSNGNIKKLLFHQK

CC12CN3CC(=O)N4CC5(C)CN(CC(C)(C4)C5=O)C(=O)CN(C1)CC(C)(C3)C2=O
inactive: activity change, negative = inhibition [1] -1.13% | activity change, negative = inhibition [2] 2.81% | activity, negative = inhibition [3] 0.401% | Potency [4] > 20.6 µM

CCCOc1ccc(-c2nnc(N)s2)cc1
inactive: activity change, negative = inhibition [1] 9.15% | activity change, negative = inhibition [2] 2.03% | activity, negative = inhibition [3] 5.95% | Potency [4] > 20.6 µM

COC(=O)COc1ccc(Oc2nc(SC)nc(N(C)C)n2)nn1
inactive: activity change, negative = inhibition [1] 4.25% | activity change, negative = inhibition [2] 4.35% | activity, negative = inhibition [3] -4.81% | Potency [4] > 20.6 µM

Cc1ccc(Cn2ncc3c(N4CCOCC4)ncnc32)cc1
inactive: activity change, negative = inhibition [1] -2.95% | activity change, negative = inhibition [2] 19.3% | activity, negative = inhibition [3] 3.94% | Potency [4] > 20.6 µM

CN(C)c1nc(OCCOC(=O)Nc2ccc(Cl)cc2Cl)nc(N(C)C)n1
inactive: activity change, negative = inhibition [1] -3.73% | activity change, negative = inhibition [2] -3.72% | activity, negative = inhibition [3] -7.35% | Potency [4] > 20.6 µM

COCCCNc1nc2c(c(=O)n(C)c(=O)n2C)n1Cc1cccc(OC)c1
inactive: activity change, negative = inhibition [1] -8.39% | activity change, negative = inhibition [2] -4.82% | activity, negative = inhibition [3] -3.35% | Potency [4] > 20.6 µM

O=c1c(-c2ccc(Cl)cc2)[n+]([O-])c2ccccc2n1O
inactive: activity change, negative = inhibition [1] -1.42% | activity change, negative = inhibition [2] -15.3% | activity, negative = inhibition [3] -2.31% | Potency [4] > 20.6 µM

c1cncc(Oc2cccc(Oc3cccnc3)c2)c1
inactive: activity change, negative = inhibition [1] -6.49% | activity change, negative = inhibition [2] -3.08% | activity, negative = inhibition [3] 29.4% | Potency [4] > 20.6 µM

Cn1c(O)c(C=Nc2ccc(Cc3ccncc3)cc2)c(=O)n(C)c1=O
inactive: activity change, negative = inhibition [1] -2.77% | activity change, negative = inhibition [2] -10.1% | activity, negative = inhibition [3] -1.74% | Potency [4] > 20.6 µM

NS(=O)(=O)c1ccc(-c2ccc(C=NC3CCS(=O)(=O)C3)o2)cc1 (configuration not stated)
inactive: activity change, negative = inhibition [1] 19.2% | activity change, negative = inhibition [2] -3.68% | activity, negative = inhibition [3] -5.15% | Potency [4] > 20.6 µM

CCCCOc1ccc(-c2nnc(N)s2)cc1
inactive: activity change, negative = inhibition [1] 2.03% | activity change, negative = inhibition [2] 25.3% | activity, negative = inhibition [3] 10.7% | Potency [4] > 20.6 µM

CCOC(=O)C1CCN(c2ncnc3c2cnn3-c2ccc(Cl)cc2)CC1
inactive: activity change, negative = inhibition [1] 0.357% | activity change, negative = inhibition [2] -16.1% | activity, negative = inhibition [3] 4.03% | Potency [4] > 20.6 µM

COc1ccccc1C(=O)N1CCCC1(C#N)c1ccccc1 (configuration not stated)
inactive: activity change, negative = inhibition [1] -10.1% | activity change, negative = inhibition [2] -0.126% | activity, negative = inhibition [3] -2.09% | Potency [4] > 20.6 µM

CSc1nc2[nH]c3c(c2c2nncn12)CC(C)(C)OC3
inactive: activity change, negative = inhibition [1] -4.3% | activity change, negative = inhibition [2] -1.24% | activity, negative = inhibition [3] 7.21% | Potency [4] > 20.6 µM

Cc1cc(C)n(C(=O)CSc2nc3ccccc3o2)n1
inactive: activity change, negative = inhibition [1] 13.4% | activity change, negative = inhibition [2] -4.76% | activity, negative = inhibition [3] 2.26% | Potency [4] > 20.6 µM

Cc1ccc2[nH]c3c(NCCN4CCOCC4)ncnc3c2c1
inactive: activity change, negative = inhibition [1] -6.77% | activity change, negative = inhibition [2] 7.47% | activity, negative = inhibition [3] 0.396% | Potency [4] > 20.6 µM

COc1ccc(OC)c(C2=Nn3c(nnc3-c3ccco3)SC2)c1
inactive: activity change, negative = inhibition [1] -13.7% | activity change, negative = inhibition [2] 24.6% | activity, negative = inhibition [3] -6.07% | Potency [4] > 20.6 µM

CCOC(=O)c1c(C)n(C)c2ccc(OC)c(NC(=O)c3cccs3)c12
inactive: activity change, negative = inhibition [1] -7.29% | activity change, negative = inhibition [2] 5.2% | activity, negative = inhibition [3] -16.1% | Potency [4] > 20.6 µM

Reference: PubChem BioAssay (NCATS)
